Drawing on PubChem BioAssay (NCI), this text covers growth for 13 compounds.

The panel holds about 83,000 compounds, 20% with a hit somewhere; the sample as a whole holds those more often.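 Assay: single dose, 48 h. Readout: percent growth (0 = no net growth; negative = cell death). Active: <10.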 Unmarked numbers belong to inactive results. Activity calls are given as the source filed them.

Among the test systems are T-47D breast; BT-549 breast; MDA-MB-435 melanoma; SW-620 colon; MCF7 breast; HCT-116 colon; HCC-2998 colon; KM12 colon.
What all share (assay): NCI-60 one-dose screen, 48 h (100 = growth as untreated, 0 = no growth, -100 = all killed)
Common to all, as to conditions: 10 µM unless noted

For the compound `CC(C)(C)OC(=O)N1CC(Cn2cc(C(F)(F)F)c3c(Cl)ncnc32)C1`, the growth with T-47D breast is 42.6%; in the assay on BT-549 breast, -91.1% (active); in the assay with MDA-MB-435 melanoma, -83.4% (active); in the assay on SW-620 colon it was -37.6% (active); in the assay on MCF7 breast it was -32.7% (active); with HCT-116 colon, -84.5% (active). Further, the results for the growth in the assay on HCC-2998 colon and with KM12 colon were -89.2% (active) and -50.4% (active), respectively.
In the case of `COc1ccc(-n2c(-c3ccc(NC(=O)CCCl)cc3)nnc2-c2cc(OC)c(OC)c(OC)c2)cc1`, the growth in the assay with T-47D breast is 25.3%; in the assay with BT-549 breast it was 66.6%; in the assay with MDA-MB-435 melanoma it was 54.9%; in the assay with SW-620 colon, 54.5%; in the assay on MCF7 breast it was 23.2%; with HCT-116 colon, 35.7%. Further, the growth was 43.2% with HCC-2998 colon and 15.4% in the assay on KM12 colon.
As for `COc1ccc(-c2coc3c(CO)c(O)ccc3c2=O)cc1`, the growth is 61.8% with T-47D breast; 14.2% with BT-549 breast; 60.2% in the assay with MDA-MB-435 melanoma; 83.5% in the assay with SW-620 colon; 40.8% in the assay on MCF7 breast; 19.3% with HCT-116 colon. Also, the results for the growth in the assay with HCC-2998 colon and with KM12 colon were 29.6% and 60.4%, respectively.
Regarding `Nc1ncc(-c2ccc3ncnc(Nc4ccc(F)c(Cl)c4)c3c2)cn1`, the growth is 26% in the assay on T-47D breast; 22.5% in the assay on BT-549 breast; 84% in the assay on MDA-MB-435 melanoma; 66.4% in the assay with SW-620 colon; 27.1% in the assay with MCF7 breast; 21% in the assay on HCT-116 colon. In addition, the growth in the assay with HCC-2998 colon is 83.9%; in the assay on KM12 colon it was 66.1%.
Regarding `C[C@H]1C=C(C[C@@H](O)CCCCCCCCCC[C@@H](O)[C@H]2CCC(=O)O2)C(=O)O1`, the growth was 92.6% in the assay on T-47D breast; 112% in the assay on BT-549 breast; 113% in the assay with MDA-MB-435 melanoma; 99.9% in the assay with SW-620 colon; 118% in the assay on MCF7 breast; 87.9% in the assay on HCT-116 colon. Moreover, the growth in the assay on HCC-2998 colon was 97.7%; in the assay with KM12 colon it was 105%.
Consider `Cc1cccc(NC(=O)CCc2ccc(N3C(N)=NC(N)=NC3(C)C)cc2)c1`, for which the growth in the assay with T-47D breast is 73.1%; with BT-549 breast it was 45.8%; with MDA-MB-435 melanoma, 25.9%; in the assay with SW-620 colon it was 33.5%; in the assay with MCF7 breast it was 29.3%; in the assay with HCT-116 colon, 18.9%. Also, the growth is 33.3% in the assay on HCC-2998 colon and 22.7% in the assay on KM12 colon.
As to `COc1ccc(-c2nnc(SCC(=O)N3CCN(c4cc5c(cc4F)c(=O)c(C(=O)O)cn5C4CC4)CC3)o2)cc1OC`, the growth is 70.7% in the assay with T-47D breast; 69.1% with BT-549 breast; 100% in the assay with MDA-MB-435 melanoma; 96.2% in the assay with SW-620 colon; 83.6% with MCF7 breast; 55.3% in the assay with HCT-116 colon. Also, the values for the growth in the assay on HCC-2998 colon and in the assay on KM12 colon were 108% and 99.4%, respectively.
On to `Cc1nccc2c3ccc(OCc4cn(Cc5ccc(Br)cc5)nn4)cc3n(CCCc3ccccc3)c12`, for which the growth was 93.3% with T-47D breast; 88.2% in the assay on BT-549 breast; 96.7% with MDA-MB-435 melanoma; 97.8% in the assay with SW-620 colon; 75.2% in the assay with MCF7 breast; 63.6% in the assay with HCT-116 colon. In addition, the growth in the assay with HCC-2998 colon is 84.7%; in the assay on KM12 colon, 92.6%.
With `O=C(NCCNc1nccc(-c2c(-c3cccc(O)c3)nc3sccn23)n1)c1cccc(C(F)(F)F)c1`, the growth in the assay with T-47D breast is 69.5%; with BT-549 breast it was 88%; in the assay on MDA-MB-435 melanoma, 21.7%; in the assay with SW-620 colon, 107%; in the assay on MCF7 breast, 75.3%; in the assay on HCT-116 colon it was 74.3%. Moreover, the growth in the assay with HCC-2998 colon was 117%; with KM12 colon it was 80.9%.
Consider `COc1ccc(C(=O)NC(=O)Nc2ccc3c(c2)NC(=O)/C3=C\c2[nH]c(C)c(C(=O)O)c2C)c(F)c1`, for which the growth is 58.5% in the assay on T-47D breast; 21.7% in the assay on BT-549 breast; 66.4% in the assay with MDA-MB-435 melanoma; 55% in the assay on SW-620 colon; 74.8% in the assay on MCF7 breast; 59.6% in the assay with HCT-116 colon. Moreover, the growth in the assay with HCC-2998 colon was 46.6%; in the assay with KM12 colon it was 26.3%.
`Nc1nccc2c1ccn2-c1cccc(NC(=O)c2ccc(N3CCOCC3)c(C(F)(F)F)c2)c1`: the growth with T-47D breast is 45.7%; in the assay on BT-549 breast, -5.74% (active); with MDA-MB-435 melanoma, 2.02% (active); with SW-620 colon, 25.5%; with MCF7 breast, 16%; in the assay on HCT-116 colon, 7.23% (active). Moreover, the growth in the assay with HCC-2998 colon is 23.9%; in the assay with KM12 colon it was -14.5% (active).
Turning to `S=c1[nH]nc(Cn2c3ccccc3c3ccncc32)o1`, the growth with T-47D breast is 96%; with BT-549 breast, 105%; in the assay on MDA-MB-435 melanoma it was 102%; in the assay on SW-620 colon, 104%; in the assay with MCF7 breast, 109%; in the assay on HCT-116 colon, 102%. In addition, the growth in the assay with HCC-2998 colon is 106%; with KM12 colon, 102%.
In the case of `O=[N+]([O-])c1cccc(C(c2ccccc2)c2ccccc2)c1`, the growth is 83.2% with T-47D breast; 106% with BT-549 breast; 99.5% with MDA-MB-435 melanoma; 87.7% in the assay with SW-620 colon; 106% with MCF7 breast; 65.6% in the assay on HCT-116 colon. Besides, the growth was 92.5% in the assay with HCC-2998 colon and 87% in the assay on KM12 colon.
